HT1080 IDH1KD tx: qHTS for induction of synthetic lethality in tumor cells producing 2HG: qHTS for the HT-1080-IDH1KD cell line; AID 686971, 2013; Potency, µM (top dose mostly 46.1 µM), for inactives: top-dose activity, negative = toxicity, usual class: cytotoxic; HT-1080 IDH1 knockdown viability, ATP luminescence, 48 h; 360,000 compounds, 2% hits;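 further: 0% = DMSO wells and -100% = cell-free medium wells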
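CellTiter-Glo luminescence after 48 h compound exposure at 37 degrees C of IDH1-knockdown HT-1080 cells in 5% FBS RPMI. %Activity scaled between DMSO wells and cell-free media wells, with curves fitted and assigned curve classes.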
MCF10A rerep: A quantitative high throughput screen for small molecules that induce DNA re-replication in MCF 10a normal breast cells; MCF 10A DNA re-replication, Hoechst nuclear intensity, 48 h; Potency, µM (series often up to 46.1 µM), for the others: top-dose activity, positive = re-replication, hits mostly activators; 350,000 compounds, 2.9% hits; AID 624296, 2012; further: % of control where 0% means no effect; nearly all actives have a fitted effect of over 50% in size
KB-3-1 cytotox: qHTS assay for MDR1-selective chemotherapeutics: Primary screen using the parental adenocarcinoma cell KB-3-1; Potency, µM (top dose mostly 46.1 µM), hits mostly cytotoxic; AID 1347075, 2019; KB-3-1 viability, CellTiter-Glo ATP luminescence, 72 h; 400,000 compounds, 1.4% hits; further: on the % scale 0 is the no-effect control and ±100 the full control effect; nearly all actives have a fitted effect of over 60% in size
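Luminescent ATP read-out (CellTiter-Glo) measures survival of drug-naive KB-3-1 cells after 72 h compound exposure at 37 °C. Titration series was screened from lowest to highest concentration, with DMSO vehicle plates as background controls.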
SW480 rerep: A quantitative high throughput screen for small molecules that induce DNA re-replication in SW480 colon adenocarcinoma cells; SW480 DNA re-replication, Hoechst DNA content imaging, 48 h; Potency, µM (top dose mostly 46.1 µM), for the others: top-dose re-replication activation, actives largely listed as activators; 340,000 compounds, 1.8% hits; AID 624297, 2012; further: % of control where 0% means no effect; nearly all actives have a fitted effect of over 55% in size
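250 cells/well; 23 nL cpd via pin tool; 48 hr, 37 C, 5% CO2; Hoechst 40 min; imager read of total nuclear intensity, ex 405/em 500-530 nm.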
HT1080NT lethal: qHTS for induction of synthetic lethality in tumor cells producing 2HG: qHTS for the HT-1080-NT fibrosarcoma cell line. 360,000 compounds, 1.6% hits. Potency, µM (series often up to 46.1 µM), inactives show at the top dose activity, negative = less viability, usual class: cytotoxic. HT-1080-NT fibrosarcoma viability, CellTiter-Glo ATP luminescence, 48 h;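 further: NT is the 2HG producing partner of a matched IDH1 knockdown line; 0% = DMSO-treated cells and -100% = media-only wells without cells; nearly all actives have a fitted effect of over 55% in size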
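HT-1080-NT fibrosarcoma cells (2HG-overproducing), 750 cells/well in RPMI with 5% FBS, dosed after 2 h and incubated 48 h at 37C. CellTiter-Glo luminescence normalized to DMSO and no-cell wells; concentration-response curves fitted and classed.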
KB-V1 MDR tox: qHTS assay for MDR1-selective chemotherapeutics: Primary screen using the drug-selected MDR subline cells KB-V1; KB-V1 MDR cells viability, CellTiter-Glo, 72 h; Potency, µM (highest dose often 46.1 µM), hits mostly cytotoxic; 400,000 compounds, 3.4% hits; further: on the % scale 0 is the no-effect control and ±100 the full control effect; nearly all actives have a fitted effect of over 60% in size
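Cells of the MDR subline KB-V1 are plated, dosed with compound at multiple concentrations, and incubated 72 h at 37 degrees C; CellTiter-Glo is then added and luminescence read after 10 min.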
* = called active by the depositor; i = inactive; ? = inconclusive; / = no result given; [ ] = dose if it differs, or a comment. An excerpt weighted towards active compounds, which were near 7.9% of everything screened. The call rests on the fitted dose curve; in most records, active means well fitted curve in the direction sought with a large enough effect; inconclusive means small, poorly fitted or top-dose-only effect, or another doubt; inactive means no such curve, though single readings can be large; an effect the other way counts as inactive or inconclusive. Potency means the concentration at half of the fitted maximal effect.

SMILES	HT1080 IDH1KD tx	MCF10A rerep	KB-3-1 cytotox	SW480 rerep	HT1080NT lethal	KB-V1 MDR tox
COC(=O)c1nn(-c2ccc(OC)cc2)c(=O)cc1O	0%	-1%	i	9%	2%	i
Cc1ccsc1C(=O)N1CCCC(CCC(=O)N2CCN(c3ccccn3)CC2)C1 (stereo not given)	-5%	6.5µM*	i	-18%	-7%	?
COc1ccc(COc2cc(-c3cccc(OC)c3)nc3ccc(NC(=O)c4ccc(N(C)C)cc4)cc23)cc1	6.5µM*	5.8µM*	4.6µM*	9.2µM*	?	i
O=C(Nc1ccccc1)C1=C[C@H](c2ccccc2)C[C@H](OCc2ccc(CO)cc2)O1	4%	13%	i	6%[9.22 µM]	1%	i
O=S1(=O)N=C(Sc2ccc3c(c2)OCCO3)c2ccccc21	/	/	i	/	/	i
CNC[C@@H]1Oc2ccc(NS(=O)(=O)c3ccc(Cl)cc3)cc2C(=O)N([C@H](C)CO)C[C@@H]1C	10%	-3%	i	-2%	13%	i
CS(=O)(=O)N(CC(=O)NCCSC1CCCCC1)c1ccccc1	10%	-21%	i	1%	-4%	?
COc1ccc(CCNc2nc3c(c(=O)n(C)c(=O)n3C)n2C)cc1OC	12%	6%	i	-3%	4%	15µM*
C=CCSc1nnc(CSc2nc3sc4c(c3c(=O)[nH]2)CCCC4)n1-c1ccccc1	?	?	i	?	-16%	21µM*
CC(C)Cn1c(N)c(C(=O)COC(=O)c2c(F)cccc2F)c(=O)n(C)c1=O	-2%	0.52µM*	?	-56%	1%	i
Cc1ccc(Nc2nc(N)nc(CCl)n2)c(C)c1	?	?	?	21%	5.8µM*	?
COc1ccc(NC(=O)c2cc(Br)ccc2Cl)c([N+](=O)[O-])c1	-29%	?	i	14%	-27%	i
COc1ccccc1-c1nnc(SCC(=O)NCc2c(C)c(Cl)cc(C(C)C)c2O)o1	16µM*	-4%	i	-5%	?	?
Cc1ccc(S(=O)(=O)NCCC(=O)N2CCN(Cc3ccccc3)CC2)cc1	11%	-4%	i	10%	-3%	?
N#Cc1c(N)n(-c2ccc(N)cc2)c2nc3ccccc3nc12	-4%	-4%	i	-95%	?	i
O=c1oc2ccccc2cc1-c1cn2cc(Cc3ccc(Br)cc3)sc2n1	/	/	?	/	/	i
C[C@@H]1[C@@H](Sc2ccccc2)CC(=O)O[C@@H]1c1ccc(-c2ccccc2)cc1	?	101%	?	28%	?	?
COc1ccc(-c2ccc(NS(=O)(=O)c3ccc(C(C)=O)cc3)cc2)nn1	/	/	i	/	/	i
Cn1c(SCC(=O)Nc2cc(Cl)cc(Cl)c2)nnc1-c1ccc2nonc2c1	-2%	18µM*	i	18µM*	-11%	?
Cn1c(=O)c2c(nc(NCc3ccco3)n2C)n(C)c1=O	-7%	-5%	i	-1%	8%	i
CC(=O)c1c(C)[nH]c(C(=O)OCC(=O)NCc2ccc(Cl)cc2)c1C	?	?	?	-39%	-8%[9.24 µM]	i
COC(=O)[C@]12CCCCC=C1N(Cc1ccc(Cl)cc1Cl)C(=O)[C@H](CC(=O)N1CCN(C(=O)c3ccco3)CC1)C2	?	/	?	/	?	i
O=C(NCc1ccco1)C1CCN(C(=O)c2cc3sccc3n2Cc2ccc(F)cc2)CC1	?	25%	i	0%	?	?
O=C(Nc1ccc(Cl)cc1)N1CCSC1=NCc1ccccc1	3%	3%	i	-8%	3%	i
CCOC(=O)CSC1=C(C#N)C(c2ccccc2OCC)C(C#N)C(=O)N1 (stereo not given)	-9%	?	i	18µM*	?	i
